# Data reported in PubChem BioAssay.
# The source made the active and inactive calls.
# How the values were obtained:
# [1] = binders of probe aFSTL3 on microarray, primary screen, stem cell growth factor project, biochemical, small-molecule microarray, fluorescence 635/667 (AID 1064); conditions: higher = more signal;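 note: measures binding of the biotinylated anti-FSTL3 antibody to printed compounds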
# [2] = binders from COS7 lysate, DM2A8 probe, primary screen, torsin A project, cell lysate, small-molecule microarray, fluorescence 635/667 (AID 1065); conditions: higher = more signal, COS7 lysate expressing mutant human TOR1A
# [3] = binders of probe aFGF2 on microarray, primary screen, stem cell growth factor project, biochemical, small-molecule microarray, fluorescence 635/667 (AID 1067); conditions: higher = more signal;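 note: measures binding of biotinylated aFGF2 protein to printed compounds on slides; z-score merges feature fluorescence and signal-to-noise across triplicate slides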
# [4] = binders of probe aFGF10 on microarray, primary screen, stem cell growth factor project, biochemical, small-molecule microarray, fluorescence 635/667 (AID 1071); conditions: higher = more signal;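 note: score merges 667 nm spot intensity and signal to noise from triplicate slides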
# [5] = biological target: Neurogenic locus notch homolog protein 2 (Homo sapiens) (UniProt Q04721); assay: Notch2 binders on small-molecule microarrays, primary screen, biochemical, small-molecule microarray, 635 nm fluorescence, stem cell growth factors (AID 1073); conditions: Notch2 binding, higher = more signal
# [6] = biological target: Pro-neuregulin-1, membrane-bound isoform (Homo sapiens) (UniProt Q02297); assay: NRG1 binders on small-molecule microarrays, primary screen, psychiatric disease protein project, biochemical, small-molecule microarray, fluorescence 635/667 (AID 1075); conditions: NRG1 binding, 635 nm fluorescence, higher = more signal;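 note: score combines 667 nm spot fluorescence with signal to noise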
# Pro-neuregulin-1, membrane-bound isoform (Homo sapiens), sequence (Q02297 whole entry, looked up, the tested form may be a part, canonical isoform): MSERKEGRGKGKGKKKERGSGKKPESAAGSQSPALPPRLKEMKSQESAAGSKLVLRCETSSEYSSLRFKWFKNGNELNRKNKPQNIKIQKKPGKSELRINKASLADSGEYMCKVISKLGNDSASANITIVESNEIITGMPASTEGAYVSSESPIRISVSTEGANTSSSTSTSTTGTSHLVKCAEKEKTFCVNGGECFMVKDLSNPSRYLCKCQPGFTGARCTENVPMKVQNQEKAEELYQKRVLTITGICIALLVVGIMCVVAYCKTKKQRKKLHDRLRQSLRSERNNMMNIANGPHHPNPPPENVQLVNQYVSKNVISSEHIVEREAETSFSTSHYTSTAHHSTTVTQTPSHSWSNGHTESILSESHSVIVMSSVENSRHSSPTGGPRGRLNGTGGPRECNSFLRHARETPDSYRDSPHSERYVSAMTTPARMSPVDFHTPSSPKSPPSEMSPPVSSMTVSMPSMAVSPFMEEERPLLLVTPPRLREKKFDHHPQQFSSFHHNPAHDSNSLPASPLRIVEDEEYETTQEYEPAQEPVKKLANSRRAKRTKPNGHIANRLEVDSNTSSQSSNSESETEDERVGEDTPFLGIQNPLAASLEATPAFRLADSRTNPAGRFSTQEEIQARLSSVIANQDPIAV
# [7] = test system: Neuregulin-1 EGF-like domain; assay: binders of neuregulin-1 EGF-like domain, primary screen, biochemical, small-molecule microarray, 635 nm fluorescence (AID 1081); conditions: small-molecule microarray binding, higher = more signal;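 note: binding of the protein to compounds printed on small-molecule microarray slides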
# [8] = FRG1 promoter luciferase signal modulators, primary screen, FRG1 inhibition for FSHD, cell-based, C2C12 myotubes, firefly/Renilla luciferase, luminescence (AID 1084); conditions: higher = more signal, called active from +8 up or from −8 down
# [9] = binders of probe aFST on microarray, primary screen, stem cell growth factor project, biochemical, small-molecule microarray, fluorescence 635/667 (AID 1086); conditions: higher = more signal;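 note: score merges 667 nm fluorescence with signal-to-noise of each printed compound spot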
# [10] = binders of probe aHhip on microarray, primary screen, stem cell growth factor project, biochemical, small-molecule microarray, fluorescence 635/667 (AID 1087); conditions: higher = more signal;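 note: score merges spot fluorescence at 667nm with spot signal to noise ratio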
# [11] = test system: PRMT1 (protein arginine N-methyltransferase 1); assay: PRMT1 binders on small-molecule microarrays, primary screen, biochemical, small-molecule microarray, 635 nm fluorescence (AID 1088); conditions: small-molecule microarray binding, higher = more signal;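 note: binding of Prmt1 protein to compounds spotted on small-molecule microarray slides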
# [12] = yeast growth modulation, basal conditions, primary screen, YJM789 clinical isolate, OD600, 24 h (AID 1089);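 note: growth of clinical yeast isolate S. cerevisiae YJM 789 seeded 1000 cells per well; test concentration not given here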; conditions: S. cerevisiae YJM789 growth, higher = more signal, called active from +8 up or from −8 down
# [13] = fission yeast growth modulation, primary screen, strain 972, OD600, 24 h, no modulator (AID 1090);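 note: basal condition with compound alone and no growth modifier present; test concentration not given here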; conditions: S. pombe 972 growth, higher = more signal, called active from +8 up or from −8 down
# [14] = S. cerevisiae growth modulation with rapamycin, primary screen, strain BY4716, OD600, 96 h (AID 1091); conditions: higher = more signal, called active from +8 up or from −8 down; note: test concentration not given here
# [15] = biological target: Torsin-1A-interacting protein 2 (Homo sapiens) (UniProt Q8NFQ8); assay: LULL1 binders on small-molecule microarray, primary screen, cell lysate, human LULL1 lysate, 635/667 nm fluorescence (AID 1092); conditions: hLULL1 lysate binding, 635 nm fluorescence, higher = more signal;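 note: probe is lysate of COS7 cells overexpressing human LULL1; score merges per-feature 667 nm fluorescence with signal-to-noise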
# Torsin-1A-interacting protein 2 (Homo sapiens), sequence (Q8NFQ8 whole entry, looked up): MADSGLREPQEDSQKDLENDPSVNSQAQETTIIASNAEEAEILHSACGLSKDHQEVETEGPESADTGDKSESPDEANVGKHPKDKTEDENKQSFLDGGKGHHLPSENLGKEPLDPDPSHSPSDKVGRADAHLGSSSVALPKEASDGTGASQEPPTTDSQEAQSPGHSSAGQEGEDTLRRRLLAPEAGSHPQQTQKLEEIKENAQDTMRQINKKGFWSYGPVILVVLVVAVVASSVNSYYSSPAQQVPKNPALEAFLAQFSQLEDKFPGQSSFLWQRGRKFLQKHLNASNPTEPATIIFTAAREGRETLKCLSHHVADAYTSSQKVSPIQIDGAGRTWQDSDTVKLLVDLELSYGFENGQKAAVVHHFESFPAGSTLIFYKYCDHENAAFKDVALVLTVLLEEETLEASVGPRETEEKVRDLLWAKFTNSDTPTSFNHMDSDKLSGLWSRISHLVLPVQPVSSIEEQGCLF
# [16] = E. coli growth modulation, two-sided OD650, primary screen, E. coli filamentation project, strain DRC41, 24 h (AID 1093); conditions: OD650, 24 h, higher = more signal, called active from +8 up or from −8 down;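 note: MC1000 strain lacking acrAB efflux and sulA so SOS filamentation is blocked; test concentration not given here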
# [17] = small-molecule microarray binders of probe aLefty2, primary screen, biochemical, biotinylated probe, 635/667 nm fluorescence (AID 1094); conditions: higher = more signal;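 note: score merges spot fluorescence near 667 nm with spot signal-to-noise ratio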
# [18] = test system: Noggin (protein binding on small-molecule microarray); assay: Noggin binders on small-molecule microarray, primary screen, biochemical, 635/667 nm fluorescence (AID 1095); conditions: 635 nm fluorescence, higher = more signal;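 note: score merges 667 nm feature fluorescence with signal to noise over triplicate slides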
# [19] = biological target: Neurogenic locus notch homolog protein 3 (Homo sapiens) (UniProt Q9UM47); assay: NOTCH3 binders on small-molecule microarray, primary screen, biochemical, 635/667 nm fluorescence (AID 1096); conditions: NOTCH3 binding, 635 nm fluorescence, higher = more signal
# Neurogenic locus notch homolog protein 3 (Homo sapiens), sequence (Q9UM47 whole entry, looked up): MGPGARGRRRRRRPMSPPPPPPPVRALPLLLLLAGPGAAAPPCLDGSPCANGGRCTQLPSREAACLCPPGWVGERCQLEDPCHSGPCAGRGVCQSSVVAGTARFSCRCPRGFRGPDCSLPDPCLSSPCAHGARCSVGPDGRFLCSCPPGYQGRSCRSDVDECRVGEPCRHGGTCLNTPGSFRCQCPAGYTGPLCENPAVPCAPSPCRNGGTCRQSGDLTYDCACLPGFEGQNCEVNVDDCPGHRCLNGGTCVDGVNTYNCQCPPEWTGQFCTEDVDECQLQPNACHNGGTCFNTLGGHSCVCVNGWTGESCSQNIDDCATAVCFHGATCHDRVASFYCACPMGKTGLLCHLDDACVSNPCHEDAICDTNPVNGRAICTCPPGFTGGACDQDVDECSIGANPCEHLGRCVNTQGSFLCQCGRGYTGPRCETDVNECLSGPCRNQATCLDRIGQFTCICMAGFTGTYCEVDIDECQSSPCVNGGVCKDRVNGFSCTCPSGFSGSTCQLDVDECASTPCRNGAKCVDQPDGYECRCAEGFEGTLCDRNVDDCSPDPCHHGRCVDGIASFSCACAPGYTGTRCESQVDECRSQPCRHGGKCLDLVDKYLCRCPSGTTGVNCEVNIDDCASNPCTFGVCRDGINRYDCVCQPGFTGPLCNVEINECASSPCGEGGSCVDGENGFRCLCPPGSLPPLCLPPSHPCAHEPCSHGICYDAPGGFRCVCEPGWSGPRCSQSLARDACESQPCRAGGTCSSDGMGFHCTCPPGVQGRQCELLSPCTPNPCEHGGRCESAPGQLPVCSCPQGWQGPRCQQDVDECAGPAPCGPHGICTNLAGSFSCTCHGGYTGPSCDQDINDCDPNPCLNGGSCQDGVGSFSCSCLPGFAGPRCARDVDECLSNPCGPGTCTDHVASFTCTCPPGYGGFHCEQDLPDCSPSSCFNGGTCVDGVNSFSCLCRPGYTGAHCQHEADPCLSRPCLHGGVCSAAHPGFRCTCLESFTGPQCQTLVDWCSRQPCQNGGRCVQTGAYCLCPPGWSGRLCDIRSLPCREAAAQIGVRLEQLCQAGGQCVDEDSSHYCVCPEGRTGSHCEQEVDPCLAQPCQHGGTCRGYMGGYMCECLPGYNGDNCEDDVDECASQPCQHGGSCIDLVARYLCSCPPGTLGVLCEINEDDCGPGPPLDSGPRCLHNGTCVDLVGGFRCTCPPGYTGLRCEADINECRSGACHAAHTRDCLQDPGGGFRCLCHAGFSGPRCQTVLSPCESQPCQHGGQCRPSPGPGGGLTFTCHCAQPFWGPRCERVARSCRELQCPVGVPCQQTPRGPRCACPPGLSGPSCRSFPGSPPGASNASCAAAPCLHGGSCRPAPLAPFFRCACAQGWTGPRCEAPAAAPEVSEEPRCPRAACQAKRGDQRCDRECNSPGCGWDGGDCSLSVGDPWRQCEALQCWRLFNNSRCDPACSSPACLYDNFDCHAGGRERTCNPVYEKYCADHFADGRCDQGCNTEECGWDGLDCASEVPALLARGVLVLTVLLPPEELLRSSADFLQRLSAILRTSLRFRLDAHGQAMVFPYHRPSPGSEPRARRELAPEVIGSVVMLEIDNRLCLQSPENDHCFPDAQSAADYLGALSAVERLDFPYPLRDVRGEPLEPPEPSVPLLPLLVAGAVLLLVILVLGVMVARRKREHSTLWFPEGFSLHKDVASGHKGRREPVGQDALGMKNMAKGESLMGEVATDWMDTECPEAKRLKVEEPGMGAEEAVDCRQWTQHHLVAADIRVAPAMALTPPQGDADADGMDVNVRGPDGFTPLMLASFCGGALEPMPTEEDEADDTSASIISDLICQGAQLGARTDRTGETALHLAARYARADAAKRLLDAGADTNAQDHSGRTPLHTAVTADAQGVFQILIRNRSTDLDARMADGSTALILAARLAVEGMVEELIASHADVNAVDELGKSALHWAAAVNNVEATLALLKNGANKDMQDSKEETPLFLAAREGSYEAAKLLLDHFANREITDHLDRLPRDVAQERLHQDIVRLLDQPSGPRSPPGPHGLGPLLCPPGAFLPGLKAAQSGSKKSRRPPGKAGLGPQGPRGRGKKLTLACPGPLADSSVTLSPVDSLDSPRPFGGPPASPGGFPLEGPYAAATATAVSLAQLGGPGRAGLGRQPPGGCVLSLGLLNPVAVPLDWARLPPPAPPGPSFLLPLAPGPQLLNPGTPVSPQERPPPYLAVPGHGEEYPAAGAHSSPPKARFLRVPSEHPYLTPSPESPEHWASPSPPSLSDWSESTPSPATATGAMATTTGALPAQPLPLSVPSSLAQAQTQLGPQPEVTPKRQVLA
# [20] = small-molecule microarray binders of probe aEGFR, primary screen, biochemical, biotinylated probe, 635/667 nm fluorescence (AID 1097); conditions: higher = more signal;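 note: probe is a biotinylated anti-EGFR antibody binding compounds printed on slides; score combines fluorescence near 667 nm and signal to noise of each spot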
Compound,composite z-score [1],composite z-score [2],composite z-score [3],composite z-score [4],composite z-score [5],composite z-score [6],composite z-score [7],z-score [8],composite z-score [9],composite z-score [10],composite z-score [11],z-score [12],z-score [13],z-score [14],composite z-score [15],z-score [16],composite z-score [17],composite z-score [18],composite z-score [19],composite z-score [20]
[N-]=[N+]=NCc1ccccc1[C@H]1OC(c2ccc(OCCCO)cc2)=N[C@@]1(Cc1ccccc1N=[N+]=[N-])C(=O)NCCN1CCOCC1,0.0233,0.0401,0.14,0.981,1.61,1.49,1.1,0.342 (inactive),1.21,0.113,1.54,0.0051 (inactive),-13.9 (active),0.355 (inactive),3.43,0.72 (inactive),0.328,0.476,1.02,-0.0205
COCCOC(=O)N1C(=O)[C@@]2(c3ccccc31)[C@H](c1ccccc1OCCO)N1[C@H](c3ccccc3)[C@H](c3ccccc3)OC(=O)[C@H]1[C@@H]2C(=O)N1CCc2cc(OC)c(OC)cc2C1,0.184,0.124,0.071,0.336,0.403,0.982,1.25,-1.61 (inactive),0.356,0.28,1.52,2.11 (inactive),1.99 (inactive),6.86 (inactive),2.01,0.344 (inactive),0.0706,1.34,1.04,0.0556
COc1ccc(CCNC(=O)[C@@H]2c3ccccc3C(=O)N(Cc3ccccc3)[C@H]2c2ccc(CO)cc2)cc1,0.262,1.24,-0.0866,-0.101,-0.117,-0.0744,1.2,-2.26 (inactive),0.0887,3.74,1.55,-1.34 (inactive),-0.586 (inactive),-0.332 (inactive),3.23,1.95 (inactive),0.06,0.107,0.233,-0.0978
O=C1C2C=CC(C(O)c3ccccn3)N(Nc3ccccc3)C2C(=O)N1c1ccccc1 (stereo not given),-0.205,-1.39,-0.105,0.356,0.177,1.65,1.03,1.29 (inactive),0.338,-0.0003,0.207,0.756 (inactive),1.41 (inactive),0.391 (inactive),2.24,-0.917 (inactive),-0.0991,-0.292,-0.254,-0.108
C=CCC(OC(C)=O)[C@@H]1[C@@H](N(Cc2cccc3ccccc23)C(=O)Cc2ccc(F)cc2)c2cc(OCCCO)ccc2N1C(=O)Cc1ccc(OC)cc1 (stereo not given in full),-0.449,0.202,-0.116,0.493,-0.045,-0.418,-0.424,-1.05 (inactive),0.0417,-0.191,-0.151,-1.18 (inactive),0.246 (inactive),-0.72 (inactive),-0.0743,0.802 (inactive),-0.0137,0.122,0.159,-0.309
C=CCNC(=O)[C@@H]1[C@H]2C(=O)O[C@H](c3ccccc3)[C@H](c3ccccc3)N2[C@H](c2ccc(O)cc2)[C@@]12C(=O)Nc1ccc(C#CCCO)cc12,0.0065,-0.395,-0.13,0.508,-1.34,1.37,-0.353,-0.0378 (inactive),-1.05,-0.251,-0.36,-0.328 (inactive),-0.397 (inactive),-0.301 (inactive),2.17,2.31 (inactive),-0.259,-1.2,-0.261,-0.261
Cc1ccc(N2C(=O)c3ccccc3[C@](C)(C(=O)NC(C)C)[C@@H]2c2ccc(CO)cc2)nc1,1.57,-1.06,-0.254,-1.11,-1.61,-1.55,0.787,-0.0923 (inactive),-0.927,0.119,0.595,-0.273 (inactive),-1.14 (inactive),-1.8 (inactive),3.07,1.19 (inactive),-0.0153,-2.13,-0.572,-0.36
C=C(COC)/C(=C/C[C@@H](OC(=O)c1ccncc1)c1cccc(OCCO)c1)c1cc(C(=O)OC)ccc1OC,-0.278,0.525,-0.0428,1.06,0.426,-0.142,1.38,-3.79 (inactive),-0.0671,-0.156,1.56,-25.3 (active),-20.2 (active),-4.36 (inactive),0.512,0.625 (inactive),-0.205,1.32,0.841,-0.0022
CCCCC=C[C@@H](NC(=O)CCc1ccccc1)c1ccccc1,0.0413,1.04,0.0601,0.404,1.11,1.23,1.24,-1.42 (inactive),0.843,0.316,0.887,0.174 (inactive),-1.52 (inactive),2.19 (inactive),1.43,-1.52 (inactive),0.138,0.0567,1.12,0.0184
NC(=O)NCC#Cc1ccc2c(c1)[C@]1(C(=O)N2)[C@H](c2ccc(O)cc2)N2[C@H](c3ccccc3)[C@H](c3ccccc3)OC(=O)[C@H]2[C@@H]1C(N)=O,0.373,-1.07,-0.0925,-0.568,-0.847,-0.283,0.266,-1.07 (inactive),-0.139,0.202,0.64,0.321 (inactive),0.736 (inactive),0.183 (inactive),1.46,0.248 (inactive),-0.072,-0.238,-1.19,-0.187
COC(=O)C(CC#Cc1ccc2c(c1)[C@]1(C(=O)N2)[C@H](c2ccc(O)cc2)N2[C@H](c3ccccc3)[C@H](c3ccccc3)OC(=O)[C@H]2[C@@H]1C(=O)O)C(=O)OC,-0.331,-0.11,-0.132,0.206,0.63,0.82,0.798,0.831 (inactive),1.25,0.0505,0.439,1.22 (inactive),-0.489 (inactive),-0.922 (inactive),2.96,-1.28 (inactive),-0.166,0.307,0.64,-0.0152
CN1C(=O)C2C=CC(C(O)c3ccc(F)cc3)N(N3CCCCC3)C2C1=O (stereo not given),1.1,1.72,0.344,0.139,1.44,1.17,1.19,0.532 (inactive),0.713,0.0274,1.07,1.15 (inactive),1.27 (inactive),2.06 (inactive),2.78,-1.17 (inactive),0.682,-0.513,0.721,0.204
COCC1=C([C@H](O)CCc2ccccc2)[C@H](CO)[C@@H]2C(=O)N(C)C(=O)[C@@H]2C1,-0.479,0.24,-0.235,0.367,0.396,0.378,0.15,-2.22 (inactive),-0.0346,-0.226,0.267,0.119 (inactive),-0.551 (inactive),0.165 (inactive),0.258,1.99 (inactive),-0.184,0.396,-0.351,-0.106
Cc1ccc(C(C)CC(O)C2C=CC3C(=O)N(Cc4ccccc4)C(=O)C3N2n2cnnc2)o1 (stereo not given),1.67,0.46,0.522,0.703,1.29,0.907,1.44,0.386 (inactive),2.16,0.488,1.49,-3.19 (inactive),-2.84 (inactive),-0.829 (inactive),2.51,-1.56 (inactive),1.1,0.0433,1.09,0.778
CN(C)C(=O)[C@]1(Cc2ccccc2N=[N+]=[N-])N=C(c2ccc(OCCCO)cc2)O[C@@H]1c1ccccc1CN=[N+]=[N-],-0.144,0.937,0.122,0.794,1.51,1.8,1.19,0.643 (inactive),0.745,-0.0994,1.5,-2.13 (inactive),-0.393 (inactive),0.545 (inactive),3.51,0.35 (inactive),0.0262,0.821,1.02,-0.0509
CCN(CC)c1ccc(N2CC=CC34O[C@@H]5/C=C\CCCOC(=O)C5[C@H]3C(=O)N(CCCCCO)[C@@H]4C2=O)cc1 (stereo not given in full),0.0158,-1.53,-0.205,-1.03,-1.2,1.04,0.516,0.609 (inactive),-0.663,-0.0994,-0.752,-0.177 (inactive),-0.691 (inactive),-0.624 (inactive),0.45,-0.838 (inactive),-0.231,-0.873,-0.404,-0.216
CN(C)CCCC[C@@H]1NC(=O)[C@H]2C[C@@H](C(=O)NCCCCCCNC(=O)CS)[C@@H](c3ccc(O)cc3)N2C1=O,0.0462,0.576,-0.116,0.165,-0.549,0.848,1.11,1.15 (inactive),-0.337,-0.125,1.17,-1.22 (inactive),-0.225 (inactive),-0.342 (inactive),3.31,0.937 (inactive),-0.0785,1.58,0.196,-0.173
O=C(NCc1ccccc1)[C@]1(Cc2ccccc2)N=C(c2ccc(OCCCO)cc2)O[C@@H]1c1ccccc1,0.78,-0.136,-0.0499,0.885,1.46,1.31,0.93,-2.57 (inactive),0.662,0.0024,0.882,1.83 (inactive),1.26 (inactive),18.9 (active),2.68,-1.26 (inactive),0.0609,-0.102,0.256,0.676
CO[C@H]1O[C@H](CO)[C@@H](OC(=O)Nc2ccc(C(F)(F)F)cc2)[C@H](OC(=O)Nc2ccccc2)[C@H]1OC(=O)Nc1ccccc1,0.113,0.745,0.233,1.15,1.58,1.72,1.3,2.74 (inactive),1.07,-0.105,1.53,0.719 (inactive),-0.304 (inactive),5.51 (inactive),3.14,-0.994 (inactive),0.158,0.896,1.04,0.172
C=C(CCCC)/C(=C/C[C@@H](OC(=O)c1ccncc1)c1ccccc1OCCO)c1cc(C(=O)OC)ccc1OC,-0.256,0.815,-0.0628,0.173,0.791,1.17,1.2,0.488 (inactive),-0.242,-0.0296,1.49,0.176 (inactive),-0.587 (inactive),0.259 (inactive),2.75,0.478 (inactive),-0.0154,0.987,0.754,0.0895
